For 72 molecules, inhibition results are on record in PubChem BioAssay.

Test [1] has as its system transactivating tegument protein VP16 (Human herpesvirus 1). The test is described as follows: compounds suppressing VP16-driven luciferase signal – cell-based, luminescence, single concentration, counter-screen for SRC2 inhibitor project (AID 652007). The following applies: cell-based VP16 transactivation luciferase reporter, at 8.9 µM, hits give high values. On the technique in general: Counterscreens check selectivity or assay interference.

The target of test [2] is Nuclear receptor coactivator 2 (Homo sapiens) (UniProt Q15596). The test is described as follows: inhibition of GAL4-SRC2 driven luciferase expression – cell-based, luminescence, HEK293, triplicate, confirmation (AID 652008;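 active = mean inhibition above 46.5%, the solvent-only control mean plus 3 SD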;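 note: 0% = DMSO-treated cells and 100% = Gossypol at 36 µM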). The following applies: HEK293 GAL4-SRC2 luciferase reporter, at 8.9 µM, hits give high values. (In general: A reporter such as luciferase makes a cellular process visible.)

Each structure is given as a SMILES string. Unmarked numbers belong to inactive results. Calls of active or inactive are those of the source. Cut-off read from the data, not from the text of the source, unless noted: active = inhibition above about 36%; inactive = the rest.

Nuclear receptor coactivator 2 (Homo sapiens), sequence (Q15596 whole entry, looked up, the tested form may be a part): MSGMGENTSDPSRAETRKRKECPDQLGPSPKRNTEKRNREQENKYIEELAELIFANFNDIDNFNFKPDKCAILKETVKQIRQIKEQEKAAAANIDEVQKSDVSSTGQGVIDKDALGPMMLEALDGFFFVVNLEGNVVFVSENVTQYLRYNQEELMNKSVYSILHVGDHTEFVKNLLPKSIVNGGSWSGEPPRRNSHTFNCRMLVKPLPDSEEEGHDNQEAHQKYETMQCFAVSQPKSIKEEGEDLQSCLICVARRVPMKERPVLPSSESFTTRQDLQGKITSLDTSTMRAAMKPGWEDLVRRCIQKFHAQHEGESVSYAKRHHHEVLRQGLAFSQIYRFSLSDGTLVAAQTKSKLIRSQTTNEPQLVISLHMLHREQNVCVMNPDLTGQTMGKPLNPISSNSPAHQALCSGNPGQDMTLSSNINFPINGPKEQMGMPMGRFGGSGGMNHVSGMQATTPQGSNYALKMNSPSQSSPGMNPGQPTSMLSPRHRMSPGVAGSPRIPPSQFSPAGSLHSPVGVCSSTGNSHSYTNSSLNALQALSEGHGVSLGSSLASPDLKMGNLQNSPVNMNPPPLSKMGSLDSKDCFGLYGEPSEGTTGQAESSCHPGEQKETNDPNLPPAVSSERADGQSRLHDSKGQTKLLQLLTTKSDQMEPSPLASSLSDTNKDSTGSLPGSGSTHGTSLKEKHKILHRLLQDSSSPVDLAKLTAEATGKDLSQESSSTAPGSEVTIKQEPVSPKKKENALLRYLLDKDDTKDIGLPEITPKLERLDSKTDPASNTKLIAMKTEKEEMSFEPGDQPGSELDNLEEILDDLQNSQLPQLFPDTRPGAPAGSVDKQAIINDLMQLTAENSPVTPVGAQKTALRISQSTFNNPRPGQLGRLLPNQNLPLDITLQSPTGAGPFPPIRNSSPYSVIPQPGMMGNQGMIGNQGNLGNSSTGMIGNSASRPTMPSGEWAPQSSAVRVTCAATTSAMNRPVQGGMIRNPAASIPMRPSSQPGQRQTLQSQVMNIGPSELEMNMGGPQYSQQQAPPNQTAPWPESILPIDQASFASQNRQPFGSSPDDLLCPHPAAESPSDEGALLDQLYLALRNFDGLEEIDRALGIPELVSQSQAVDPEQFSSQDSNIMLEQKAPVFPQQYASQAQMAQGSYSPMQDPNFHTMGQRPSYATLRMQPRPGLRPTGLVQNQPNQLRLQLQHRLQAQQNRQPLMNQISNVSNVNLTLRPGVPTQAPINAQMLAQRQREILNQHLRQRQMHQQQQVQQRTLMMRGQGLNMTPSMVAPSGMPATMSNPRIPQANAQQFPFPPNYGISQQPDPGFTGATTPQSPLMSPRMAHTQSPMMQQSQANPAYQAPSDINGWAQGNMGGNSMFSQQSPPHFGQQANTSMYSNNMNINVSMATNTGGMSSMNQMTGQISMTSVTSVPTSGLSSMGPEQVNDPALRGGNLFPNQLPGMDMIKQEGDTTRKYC

One may read the inhibition as the change of the read-out against control, counted positive when it falls. `Cc1ccc(-c2noc(CCCC(=O)NC3CCCC3)n2)cc1`: the inhibition in test [1] was 20.1%; in test [2] it was 42.4%.

For the molecule `O=C(c1ccco1)N1CCN(C(=O)N2c3ccccc3Sc3ccccc32)CC1`, the inhibition in test [1] is 6.34%; in test [2], 14.1%.

For `COc1ccc(/C=C2/SC(=S)N(CCCC(=O)N3CCN(C)CC3)C2=O)cc1`, the values for the inhibition in test [1] and in test [2] were 8.95% and 2.01%, respectively.

Consider `CC(=O)c1cccc(NC(=O)c2ccccc2N(C)S(=O)(=O)c2ccc(C)cc2)c1`, for which the inhibition in test [1] is -5.87%; in test [2], 0.15%.

For `CC(C)(C)c1ccc(OCCC(=O)OCC(=O)NC2CC2)cc1`, the inhibition in test [1] was 23.8%; in test [2], 2.38%.

`C[C@@H]1C[C@H]2O[C@@H]2/C=C\C=C\C(=O)Cc2cc(O)cc(O)c2C(=O)O1`: the inhibition in test [1] is 34.7%; in test [2], 15.2%.

For the molecule `CC(C)(C)c1ccc(Cn2c(=O)cnc3ccccc32)cc1`, the inhibition in test [1] is 22.6%; in test [2] it was 56.7% (active).

Consider `CC1CCC(C(C)C)C(OCC(O)CN2CCCC(C)C2)C1` (centres undefined), for which the inhibition in test [1] was -4.71%; in test [2] it was -16.1%.

In the case of `Cc1ccc(S(=O)(=O)c2nc(NCCN(C)C)sc2Cl)cc1`, the inhibition is -5.23% in test [1] and 28.4% in test [2].

For `CCc1ccc(/C=C2\SC(=S)N(CCCC(=O)Nc3cc(C)on3)C2=O)cc1`, the inhibition in test [1] is 28.9%; in test [2], 73.4% (active).

On to `Cc1ccc([N+](=O)[O-])cc1N(CC(=O)Nc1ccc(S(=O)(=O)Nc2cccc(C(F)(F)F)c2)cc1)S(C)(=O)=O`, for which the inhibition in test [1] was -13.7%; in test [2], -3.19%.

Turning to `COc1ccc(OCCNC(=O)c2ccc3nc(C)c(N(C)C(=O)CCc4ccccc4)n3c2)cc1`, the figures for the inhibition in test [1] and in test [2] were -12.5% and 2.8%, respectively.

Regarding `Cn1cc(CN2CCN(CCO)CC2)c(-c2ccc(Oc3ccccc3)cc2)n1`, the inhibition in test [1] was -9.32%; in test [2], 7.36%.

Regarding `NCCOc1ccc(C2CCCCC2)cc1`, the values for the inhibition in test [1] and in test [2] were -53.7% and 23%, respectively.

In the case of `CC(C)C[C@@H]1COc2cc(Br)ccc2S(=O)(=O)N1Cc1cn(CCC2OCCCO2)nn1`, the inhibition was -3.85% in test [1] and 3.37% in test [2].

`CCCCc1ccc(N/C(N)=N/c2nc(C)cc(C)n2)cc1`: the inhibition was 30.2% in test [1] and 32.1% in test [2].

Turning to `Cc1nc2cc(-c3ccc(Cl)cc3)nn2c(C)c1CCC(=O)NC(C)c1ccc2c(c1)OCCO2` (centres undefined), the figures for the inhibition in test [1] and in test [2] were -10.9% and 72.8% (active), respectively.

As for `COc1ccc(-c2nc(NC(=O)C3CC(=O)N(c4ccc5c(c4)OCCO5)C3)sc2C)cc1` (centres undefined), the values for the inhibition in test [1] and in test [2] were -6.3% and 50.7% (active), respectively.

For `O=C1C2CCCN2C(=S)N1C1CCCCC1` (centres undefined), the inhibition in test [1] was 1.86%; in test [2], 3.89%.

Consider `COc1ccc(CN2CCN(Cc3ccc(C(F)(F)F)cc3)CC2)cc1`, for which the inhibition was 10.7% in test [1] and 22.6% in test [2].

For `O=S(=O)(c1ccc(Cl)cc1)N1CCCC1c1nc(-c2ccc(Cl)cc2)no1` (centres undefined), the inhibition in test [1] was -5.4%; in test [2], -14.7%.

Regarding `N=c1nc(SCCC(=O)O)ss1`, the inhibition in test [1] was 14.4%; in test [2], 51.7% (active).

Consider `COc1ccc(S(=O)(=O)N2c3ccc(F)cc3CCC2C)cc1` (centres undefined), for which the inhibition was -6.76% in test [1] and 1.23% in test [2].

Take `CCOc1ccc(-c2c(C(=O)N/N=C/c3cccc(Br)c3)nnn2-c2nonc2N)cc1`: the values for the inhibition in test [1] and in test [2] were -5.94% and -23.4%, respectively.

`Cc1nn(-c2ccccc2)c(N2CCCC2)c1/C=N/NC(=O)c1cccc(S(=O)(=O)Nc2ccc(Cl)cc2)c1`: the inhibition in test [1] is -8.85%; in test [2], -16.7%.

Take `O=C(Nc1ncn[nH]1)c1ccc(Cl)c(S(=O)(=O)Nc2ccc(Cl)cc2)c1`: the inhibition is -5.84% in test [1] and 5.69% in test [2].

`CCCSc1ccc2nc(-c3ccccc3)cn2c1`: the inhibition was -24.4% in test [1] and 58% (active) in test [2].

Take `CCCn1c(CC)nc([N+](=O)[O-])c1Sc1ccc(F)cc1`: the inhibition in test [1] was -3.5%; in test [2] it was 13.2%.

`CCOC(=O)C1(Cc2ccccc2)CCN(Cc2ccnc3ccccc23)CC1`: the inhibition was -2.44% in test [1] and 14.6% in test [2].

As for `COc1ccccc1/C=C1\SC(=S)N(CCC(=O)NCCCn2ccnc2)C1=O`, the inhibition in test [1] is -0.06%; in test [2], 1.79%.

Regarding `Cc1nc2ccccc2c2c1CC(C(C)(Cl)Br)O2` (centres undefined), the inhibition was 5.15% in test [1] and 29.1% in test [2].

As to `COC(=O)c1ccc(-c2nc3cc(N)ccc3o2)cc1`, the results for the inhibition in test [1] and in test [2] were -20.4% and 49.8% (active), respectively.

For `O=C(c1ccccc1F)N1CCN(S(=O)(=O)c2ccc3c(c2)OCCO3)CC1`, the inhibition was 3.25% in test [1] and 22.9% in test [2].

Take `COc1ccc2cc3cc(C(=O)Nc4ccc5c(c4)OCO5)oc3nc2c1`: the values for the inhibition in test [1] and in test [2] were -29.9% and -32%, respectively.

Turning to `COc1ccc([C@H]2CC(=O)C=C(c3ccc(Oc4ccccc4)cc3)C2)cc1OC`, the inhibition is 10.7% in test [1] and 15.4% in test [2].

`Cc1nnc(NC(=O)c2nc(S(=O)(=O)Cc3ccccc3)ncc2Cl)s1`: the results for the inhibition in test [1] and in test [2] were 1.66% and 22.4%, respectively.

As for `O=C(CN1C(=O)NC2(CCCCC2)C1=O)Oc1ccc2c(C(F)(F)F)cc(=O)oc2c1`, the results for the inhibition in test [1] and in test [2] were -11.6% and -1.74%, respectively.

As for `C=C(C(=O)c1ccccc1)C(C)CC(=O)c1ccccc1` (centres undefined), the figures for the inhibition in test [1] and in test [2] were 11.5% and 26.8%, respectively.

With `CS(=O)(=O)c1ccc(Cl)c(NC(=O)c2cccc(-n3cnnn3)c2)c1`, the figures for the inhibition in test [1] and in test [2] were -11.3% and -13.4%, respectively.

For the molecule `CCNC(=O)COc1ccc(/C=C2\COc3ccccc3C2=O)cc1OC`, the inhibition in test [1] is 3.8%; in test [2], 78.1% (active).

Consider `Cc1ccc(S(=O)(=O)C(NC(=O)c2ccccc2)=C(Cl)Cl)cc1`, for which the inhibition in test [1] is 14.1%; in test [2], 16.8%.

As to `CCOc1ccc(-n2c(C)nc3cc(C(=O)NCC4CCCO4)ccc32)cc1` (centres undefined), the inhibition in test [1] was -16.6%; in test [2], -3.58%.

Regarding `CCC(C)(C)c1ccc(Oc2ccc(NC(=O)COC(=O)C3=COCCO3)cc2)cc1`, the inhibition in test [1] is 33.8%; in test [2], 46.5%.

On to `N#Cc1c(NC(=O)CCCC(=O)O)sc2c1CCCCC2`, for which the inhibition in test [1] is -8.88%; in test [2] it was 44%.

With `Cc1ccc(C(=O)Nc2ccc3ccccc3c2)cc1`, the inhibition is -57.4% in test [1] and 12.1% in test [2].

Regarding `O=c1c(Br)ccc(Br)cc1Br`, the inhibition in test [1] is 97.7% (active); in test [2], 99.4% (active).

Consider `CCCc1nc(SCC(=O)Nc2cc(C)on2)c2ccccc2n1`, for which the inhibition in test [1] was 1.01%; in test [2], 10.1%.

In the case of `COCCN(C(=O)CC1C(=O)NCCN1Cc1ccc(-c2ccccc2)cc1)C(C)C` (centres undefined), the inhibition in test [1] is -1.75%; in test [2], -6.54%.

For the molecule `CC(=NNc1ccc2ccccc2n1)c1ccccn1`, the figures for the inhibition in test [1] and in test [2] were 83.8% (active) and 89.3% (active), respectively.

`COc1ccc(C(=O)C(CN2CCCC2)c2ccccc2)cc1` (centres undefined): the inhibition is 0.75% in test [1] and 40.2% in test [2].

For the molecule `NCCN1C(=O)S/C(=C\c2ccc3c(c2)OCO3)C1=O`, the inhibition was 44% (active) in test [1] and 56.6% (active) in test [2].

As for `Cc1ccc(/C=C2/SC(=S)N(CCCC(=O)Nc3cc([N+](=O)[O-])ccc3O)C2=O)cc1`, the inhibition in test [1] is 27.4%; in test [2] it was 49.7% (active).

In the case of `CCCCc1ccc(S(=O)(=O)N/N=C(/C)c2ccncc2)cc1`, the inhibition in test [1] was 30.5%; in test [2], 68.7% (active).

Take `CC(C)(C)c1ccc(C(=O)Nc2ccc(NC(=O)C(=O)O)cc2)o1`: the inhibition in test [1] is -30%; in test [2] it was -15.8%.

As for `COc1ccc(OCCCCn2c(CO)nc3ccccc32)cc1`, the inhibition in test [1] was -6.88%; in test [2] it was -14.2%.

With `O=C(Cc1ccc(Cl)cc1)NCCc1cnc[nH]1`, the figures for the inhibition in test [1] and in test [2] were -16.2% and -12.5%, respectively.

For the molecule `Cc1ccc(/C=C2\SC(=S)N(CCCC(=O)Nc3cc(C)on3)C2=O)cc1`, the inhibition in test [1] is 31.6%; in test [2], 68.8% (active).

Regarding `Cc1oc(-c2cccc3ccccc23)nc1CN1CCN(c2ncnc3ccccc23)CC1`, the figures for the inhibition in test [1] and in test [2] were -22.1% and 5.63%, respectively.

As to `CN(Cc1ccccc1)S(=O)(=O)c1ccc(Cl)c(C(=O)NCCCN2CCOCC2)c1`, the values for the inhibition in test [1] and in test [2] were -5.53% and 5.69%, respectively.

With `COc1cc(OC)cc(-c2cc3nc(C)c(CCC(=O)NCc4ccccc4)c(C)n3n2)c1`, the inhibition is 66.8% (active) in test [1] and 72.1% (active) in test [2].

Take `Cc1ccc(C)c(NS(=O)(=O)c2cc(C(=O)NCCSC3CCCCC3)ccc2C)c1`: the inhibition in test [1] is -17.6%; in test [2] it was 3.68%.

In the case of `CCCCC(NC(=O)CCc1c(C)c2cc3c4c(oc3c(C)c2oc1=O)CCCC4)C(=O)O` (centres undefined), the values for the inhibition in test [1] and in test [2] were 31.6% and 29.4%, respectively.

For `CC1=CC(C)(C)N(S(=O)(=O)c2ccc(C)cc2)c2ccc(C)cc21`, the results for the inhibition in test [1] and in test [2] were 0.6% and -5.7%, respectively.

As for `O=C(CSc1nc2[nH]c(=O)[nH]c(=O)c2s1)Nc1cccc(F)c1`, the values for the inhibition in test [1] and in test [2] were 0.35% and -0.5%, respectively.

As to `Cc1ccc(NCC(=O)Nc2cccc(F)c2)cc1S(=O)(=O)N1CCCCCC1`, the figures for the inhibition in test [1] and in test [2] were 15.9% and 3.72%, respectively.

As to `CCN(CC)S(=O)(=O)c1ccc(C)c(NC(=S)NC2CCCCC2)c1`, the inhibition is 8.38% in test [1] and -9.1% in test [2].

On to `COc1ccccc1NS(=O)(=O)c1ccc(C)c(C(=O)NC2CCN(Cc3ccccc3)CC2)c1`, for which the inhibition was 17.2% in test [1] and 36.4% in test [2].

In the case of `CC(C)Oc1ccc(S(=O)(=O)N2CCCCC2)cc1NC(=O)C1CCCC1`, the inhibition in test [1] is 11.3%; in test [2] it was 2.87%.

Regarding `CN(C(=O)CCc1nnc(-c2ccc(-c3ccccc3)cc2)o1)C1CCOCC1`, the inhibition in test [1] was -6.16%; in test [2], 26.7%.

In the case of `COC(=O)COc1ccc(S(=O)(=O)Nc2ccc3c(c2)OCCO3)cc1C`, the inhibition in test [1] is -11.5%; in test [2] it was 6.48%.

Take `CC(C)c1ccc(/C=C/C(=O)N2CCCCCC2)cc1`: the inhibition in test [1] was -73.2%; in test [2], -26%.

Regarding `COc1cccc(/C=C2/SC(=S)N(CCCC(=O)Nc3ccc(O)cc3)C2=O)c1`, the inhibition in test [1] was 51.1% (active); in test [2], 23.7%.
